HP1b chromo inh: HP1-beta chromodomain-methylated histone interaction inhibition; AID 540317; 390,000 compounds, 0.56% hits; Potency, µM (doses to about 114 µM), inactives show at the highest dose activity change, negative = inhibition, usual class: inhibitors; AlphaScreen HP1-beta / biotin-H3K9me3 peptide binding; P83916; also: potency is read from the fitted curve at half-maximal effect; nearly all actives have a fitted effect of over 70% in size
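AlphaScreen: HP1-beta (50 nM) preformed 30 min with biotin-H3(1-18)K9me3 peptide (50 nM) in PBS pH 7.4, 0.01% Tween-20. Compound added for 30 min at RT, then streptavidin donor/nickel chelate acceptor beads (10 ug/mL) for 30 min.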
JMJD2A Tudor: blocks the human JMJD2A Tudor domain; O75164; AlphaScreen JMJD2A-Tudor / H3K4me3 peptide binding; Potency, µM (titrated, usually from 114 µM), for the others: top-dose activity change, negative = inhibition, most hits filed as inhibitors; 390,000 compounds, 4.4% hits; AID 504339; also: potency is read from the fitted curve at half-maximal effect; % is scaled to controls: 0 for no effect and ±100 for the full control effect; nearly all actives have a fitted effect of over 50% in size
TDP1 inh: blocks human tyrosyl-DNA phosphodiesterase 1; Potency, µM (top dose mostly 130 µM), for inactives: at the top dose activity change, negative = inhibition, most hits filed as inhibitors; Q9NUW8; recombinant TDP1, AlphaScreen DNA substrate cleavage; 350,000 compounds, 0.28% hits; also: potency is read from the fitted curve at half-maximal effect; % is scaled to controls: 0 for no effect and ±100 for the full control effect; nearly all actives have a fitted effect of over 40% in size
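E. coli-derived human Tdp1, 1 nM final. Cpd preinc 15 min RT; substrate 15 nM final, 5 min RT; AS bead mix 10 ug/ml final, 10 min RT. Signal loss = tyrosine-FITC cleavage. No-enzyme wells = max signal.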
Six1-Eya2 blk: inhibitors of human Six1/Eya2 interaction; Q15475+O00167; AlphaScreen GST-Six1/His-Eya2 binding, biochemical; active compounds read low; activity change, % (concentration not given with the values); 360,000 compounds, 0.56% hits; in the data active = activity change below about -65%; inconclusive = mostly about -30% to -63%; also: % is scaled to controls: 0 for no effect and ±100 for the full control effect
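AlphaScreen luminescence read after one hour at 37 °C in darkness. Pin-transferred compounds met GST-Six1 and His-Eya2 protein (5X stock 250 nM/500 nM) plus glutathione donor and Ni-chelate acceptor beads (5X, 50 ug/mL).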
BAZ2B block: inhibitors of human BAZ2B bromodomain. Q9UIF8. 360,000 compounds, 4.4% hits. Potency, µM (top dose mostly 114 µM), for the others: at the top dose activity change, negative = inhibition, usual class: inhibitors. AID 504333. AlphaScreen BAZ2B-H3K14Ac peptide displacement; also: potency is read from the fitted curve at half-maximal effect; % is scaled to controls: 0 for no effect and ±100 for the full control effect; nearly all actives have a fitted effect of over 60% in size
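Compounds, titrated to a top concentration of 110 uM, were incubated 30 min at room temperature with preformed BAZ2B/acetyl-K14 H3 peptide complex (50 nM each). Proximity signal was measured by AlphaScreen after 20 min with beads.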
CtBP-E1A inh: inhibitors of CtBP/E1A interaction; 340,000 compounds, 0.49% hits; activity change, % (no concentration beside the values); AID 651724; AlphaScreen GST-E1A/His-CtBP binding, 1536-well; active compounds read low; in the data active = activity change below about -65%; inconclusive = mostly about -30% to -63%; also: % is scaled to controls: 0 for no effect and ±100 for the full control effect
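Protein mix (5X: 125 nM each GST-E1A, His-CtBP) was incubated with pinned compound 2 h at 37 deg C in dark, in 50 mM Tris pH 8.0 buffer with 300 mM NaCl. Glutathione donor and nickel acceptor beads followed; AlphaScreen signal read after 1 h.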
* hit, by the source's call; ? = inconclusive; / = no result shown; [ ] = another dose, or the depositor's remark. Only some compounds are listed: those with a hit (about 5.3% of all), similar ones and a draw of the others. Unless noted, calls follow the shape of the dose curve; as a rule, active = well fitted inhibition curve with a large enough effect; inconclusive = small, poorly fitted or top-dose-only effect; inactive = no such curve, though single readings can be large or run the other way.

SMILES	HP1b chromo inh	JMJD2A Tudor	TDP1 inh	Six1-Eya2 blk	BAZ2B block	CtBP-E1A inh
CCOc1cccc2sc(NC(=O)c3ccc(S(=O)(=O)N4CCCCC4C)cc3)nc12 (stereo not drawn)	16%[57 µM]	-15%	-1%	/	-5%	/
COc1ccc(CNc2ccc3c(c2)ncn3C)cc1OC	36%	-25%	4%	-4	-22%	4
COc1ccc(N2C(=O)/C(=C\c3ccco3)N=C2SCC(=O)NC(C)C)cc1Cl	-7%	-19%	5%	2	?	5
Cc1ccc(Nc2nnc(SCC(=O)NCC3CCCO3)s2)cc1C (stereo not drawn)	31%	-17%	-1%	-68*	/	-77*
C#CCOCCOCCOCCNc1nc(N2CCN(C(=O)[C@H](CCC(=O)O)n3cc(C(N)CO)nn3)CC2)nc(N2CCN(C(=O)[C@H](CCC(=O)O)n3cc(C(N)[C@H](C)CC)nn3)CC2)n1 (stereo partly drawn)	33%	35µM*	1%	-24	35µM*	?
O=C(Nc1ccc(F)cc1F)c1noc2c1CCc1ccccc1-2	52%	4%	5%	/	4%	/
Cn1cccc1/C=N\NC(=O)C1COc2ccc(C(C)(C)C)cc2O1 (stereo not drawn)	7%	-11%	13%	?	35µM*	/
COC1=C(Nc2ccccc2)C(=O)c2ccccc2C1=O	35µM*	14µM*	0%	-83*	14µM*	-67*
c1ccc(CSc2ccc(-c3ccccn3)nn2)cc1	27%	7.9µM*	3%	-91*	6.3µM*	?
Cn1cncc1CNc1ncnc2ccc(-c3ccc4c(c3)OCO4)cc12	/	56µM*	5%	/	/	/
Cc1ccc(C)c(Cn2c(=O)cc(C)c3c(C)nn(-c4cccc(F)c4)c32)c1	6%	2%	-3%	/	-20%	/
COc1ccccc1Nc1ccc(NC(=O)c2cccc([N+](=O)[O-])c2C)cc1	?	13µM*	/	?	10µM*	/
COC(=O)CSc1nc(SC)nc2c1sc1nc(-c3ccco3)c3c(c12)CC(C)(C)OC3	21%	3%	/	1	/	-2
COCCn1c(SCC(=O)Nc2cccc(S(N)(=O)=O)c2)nc2cc(Cl)ccc2c1=O	-17%	20µM*	5%	-1	-3%	2
COc1ccccc1CNC(=O)CS(=O)(=O)Cc1nc(-c2ccccc2C)oc1C	24%	-21%	-1%	/	-6%	/
COc1cc(/C=C(\C#N)C(=O)c2ccc(O)c(O)c2)cc(I)c1O	8.9µM*	8.9µM*	6%[56.1 µM]	?	40µM*	-6
O=C(Nc1cc2c(cc1C(=O)c1ccccc1Br)OCCO2)c1cccc(Cl)c1	-1%	-24%	5%	/	-14%	/
O=C(c1cccs1)N1CCCc2cc(NS(=O)(=O)c3cc(F)ccc3F)ccc21	20%	-21%	1%	/	?	/
O=C(Nc1ccccc1)c1ccc(S(=O)(=O)NCc2ccco2)cc1	11%	-15%	2%	2	-2%	1
CCCCN1C(=O)/C(=C/C=C2/CC(C)(C)CN2C)SC1=S	?	?	2%	-18	8.9µM*	9
COc1ccccc1OCC(=O)NNC(=S)NC(=O)c1ccco1	4%	79µM*	13%	4	55%	18
O=C(Oc1ccc(Cl)c2cccnc12)c1cccnc1	45%	-26%	/	-93*	56µM*	-82*
CC1=NN(C(=O)c2ccncc2)C(=O)C1N=Nc1ccc2ccccc2c1 (stereo not drawn)	25µM*	?	/	0	/	0
COc1cc(-c2nc3cnccn3c2Nc2ccc3c(c2)OCCO3)ccc1O	0%	-35%	6%	-9	2%	-7
CC1CCCCN1S(=O)(=O)c1ccc(C(=O)Nc2nnc(-c3ccco3)o2)cc1 (stereo not drawn)	27%	-10%	4%	-26	89µM*	-18
SMILES	HP1b chromo inh	JMJD2A Tudor	TDP1 inh	Six1-Eya2 blk	BAZ2B block	CtBP-E1A inh
Cc1cc(Nc2ccccc2O)nc(C)n1	18%	-17%	2%	/	-12%	/
O=C(O)c1cc(-c2ccccc2)n(-c2ccccc2C(=O)O)n1	-4%	28µM*	5%	7	12%	5
Cc1ccc(/C=N/n2c(-c3ccncc3)n[nH]c2=S)s1	34%	3.5µM*	1%	-13	-11%	1
CCOC(=O)C1=C(CN2CCN(c3ccccc3F)CC2)NC(=O)NC1c1ccc(Cl)cc1 (stereo not drawn)	2%	?	-7%	/	/	/
C[C@]12CC[C@H]3c4ccc(OC[C@H]5CO5)cc4CC[C@H]3[C@H]1CC[C@@H]2O	/	/	7%[21 µM]	/	/	/
COC(=O)c1ccn(CC(=O)NC2CCCCC2)n1	6%	-19%	28µM*	0	?	/
COc1cccc(C2=Nn3c(nnc3-c3ccc(OC)c(OC)c3)SC2)c1	/	-11%	1%	/	/	/
COc1cc(OC)c(OC)cc1CNc1cc(C)ccc1OC	?	40µM*	12%	?	/	?
COC(=O)c1scc(-c2ccc(C)cc2)c1S(=O)(=O)Nc1cc(C)ccc1OC	40%	-28%	3%	/	-19%	/
COc1ccc(-c2ccc3c(c2)S(=O)(=O)c2cccc(C(=O)NC[C@@H]4CCCO4)c2C3=O)cc1OC	12%	40µM*	-3%	-2	?	-15
CC(=O)c1c(C)oc(C)c1CSCc1ccc(C(=O)O)o1	-28%	14µM*	?	?	?	-12
Cc1ccc(C)c2c1c1ccccc1n2C	33%	7%	4%	17	-4%	10
Cc1cccc(C)c1NC(=O)Cn1c(=O)cc(C)c2c(C)nn(-c3cccc(Cl)c3C)c21	37%	-15%	2%	/	-15%	/
O=[N+]([O-])c1ccccc1CNC1CCCCCC1	?	50µM*	1%	8	?	/
CCNC(=O)/C(C#N)=C/c1c(N2CCN(c3ccccc3)CC2)nc2c(C)cccn2c1=O	?	?	/	-24	-1%	?
COc1ccc(N2CCN(CC(O)COC(c3ccc(F)cc3)c3ccc(F)cc3)CC2)cc1 (stereo not drawn)	?	3.5µM*	/	?	20µM*	/

Compound activity from PubChem.
